SMILES strings stand for the structures.

The test is described as follows: small molecules captured by biotinylated probe aFGF2 – biochemical, small-molecule microarray, fluorescence 635/667, stem cell growth factor project, primary screen (AID 1067).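 Also: measures binding of biotinylated aFGF2 protein to printed compounds on slides; z-score merges feature fluorescence and signal-to-noise across triplicate slides.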 To be noted: higher = more signal.
`CCOC(=O)C=Cc1cc(F)ccc1O` showed a composite z-score of 0.0087.
The compound `[N-]=[N+]=Nc1ccccc1[C@@H]1OC(c2ccc(OCCCO)cc2)=N[C@]1(Cc1ccccc1)C(=O)NCc1ccccc1` came in with a composite z-score of 0.0653.
`Cc1ccccc1C(O)C1C=CC2C(=O)NC(=O)C2N1Nc1ccc(Cl)cc1Cl` (configuration not stated): the composite z-score turned out to be 0.0342.
As for `COc1ccc([Si](C)(C)[C@H]2[C@H](CCO)O[C@@]3(C(=O)N(Cc4ccccc4)c4ccc(N5CCOC5=O)cc43)[C@@H]2C)cc1`, the composite z-score is -0.126.
Regarding `COCC1C2CC[C@H]3C(OCc4ccc(OC)cc4)OC[C@]4(C)[C@H]3C2=C(CN4C(=O)OC(C)(C)C)[C@H](C)C1COC` (some centres not stated), the composite z-score stood at 0.142.
The compound `COCCOC(=O)N1C(=O)[C@@]2(c3cc(C#CC4(O)CCCCCC4)ccc31)[C@H](C(=O)N1CCN(c3ncccn3)CC1)[C@H]1C(=O)O[C@H](c3ccccc3)[C@H](c3ccccc3)N1[C@@H]2c1ccccc1OCCO` showed a composite z-score of -0.0195.
For `COc1ccc(C(=O)Nc2cccc(CN3C(=O)[C@@]4(O[C@@H](CC(=O)N(CCO)Cc5ccccc5)[C@H]([Si](C)(C)c5ccc(OC)cc5)[C@H]4C)c4ccccc43)c2)cc1`, the composite z-score is -0.119.
On to `COCCOC(=O)N1C(=O)[C@@]2(c3cc(C#CCNC(N)=O)ccc31)[C@H](c1ccc(O)cc1)N1[C@H](c3ccccc3)[C@H](c3ccccc3)OC(=O)[C@H]1[C@@H]2C(N)=O`, for which the composite z-score is -0.161.
The compound `O=C1C2C=CC(C(O)c3cccc(O)c3)N(Nc3ccccc3)C2C(=O)N1c1ccccc1` (configuration not stated) registered a composite z-score of -0.0901.
Then `COc1ccc([Si](C)(C)[C@@H]2[C@@H](CC(=O)N3Cc4ccccc4C[C@H]3CO)O[C@]3(C(=O)N(c4ccccc4)c4ccccc43)[C@H]2C)cc1`, with 0.411; and `COc1ccc(C(O)C2C=CC3C(=O)N(c4ccccc4)C(=O)C3N2Nc2ccccc2F)cc1` (configuration not stated), with -0.0747; and `COCCOC(=O)N1C(=O)[C@@]2(c3cc(C#CCC(C(=O)OC)C(=O)OC)ccc31)[C@H](c1ccc(O)cc1)N1[C@H](c3ccccc3)[C@H](c3ccccc3)OC(=O)[C@H]1[C@@H]2C(=O)NC[C@H](O)c1ccccc1`, with 0.0521.
In turn, `COCC(=C=CC[C@H](O)c1cccc(OCCO)c1)C[C@H](O)COCc1ccccc1` showed a composite z-score of -0.0602.
For the compound `C=C(C)[C@@H]1CC=C(C(O)C2C=CC3C(=O)N(c4ccccc4)C(=O)C3N2Nc2ccc(C#N)cc2)CC1` (some centres not stated), the composite z-score stood at 0.169.
The compound `COc1ccc(NC(=O)O[C@H]2[C@@H]3OC(=O)[C@H](Cc4cccc(Br)c4)C/C=C/C[C@@H](Cc4cccc(Br)c4)C(=O)O[C@H]3[C@@H](OC)O[C@@H]2CO)cc1` registered a composite z-score of 0.0929.
`C=C(/C(=C/C[C@H](OC(=O)c1ccncc1)c1cccc(OCCO)c1)c1cnc2ccccc2c1)C(C)C` came in with a composite z-score of -0.0448.
`CS(=O)(=O)CCOC(=O)C1=CC(CCCO)=CC(C2CC2)N(Cc2cccc(OC(F)(F)F)c2)C=C1C(=O)OCCS(C)(=O)=O` (configuration not stated) had a composite z-score of -0.0734.
Then `NC(=O)[C@H]1[C@@H]2C(=O)O[C@@H](c3ccccc3)[C@@H](c3ccccc3)N2[C@@H](c2ccc(O)cc2)[C@]12C(=O)Nc1ccc(C#CC3=CCCCC3)cc12`, with -0.0979.
As for `[N-]=[N+]=NCc1ccccc1[C@@H]1OC(c2ccc(OCCCO)cc2)=N[C@]1(Cc1ccccc1)C(=O)NCCN1CCOCC1`, the composite z-score was 0.159.
Compound `COc1cc(C(O)C2C=CC3C(=O)N(Cc4ccccc4)C(=O)C3N2n2cnnc2)cc(OC)c1OC` (configuration not stated) returned a composite z-score of 0.133.
As to `C=CCN1C(=O)[C@@]2(O[C@@H](CCO)[C@H]([Si](C)(C)c3ccc(OC)cc3)[C@H]2C)c2cc(N3CCOC3=O)ccc21`, the composite z-score is -0.0455.
Take `CC(C)[C@H]1NC(=O)[C@@]23C(=O)N[C@@H](Cc4ccccc4)C2[C@H](C)[C@@]2(C)O[C@H]2C3/C=C/C/C=C\CNC(=O)[C@H](Cc2ccccc2)NC1=O` (some centres not stated): the composite z-score was -0.0462.
`O=C1C2C=CC(C(O)c3ccco3)N(Nc3ccccc3)C2C(=O)N1c1ccccc1` (configuration not stated) yielded a composite z-score of -0.0767.
On to `CC(C)C[C@@H]1NC(=O)[C@@]23C(=O)N[C@@H](Cc4ccccc4)C2[C@H](C)[C@@]2(C)O[C@H]2C3/C=C/C/C=C\CNC(=O)[C@@H](C)NC1=O` (some centres not stated), for which the composite z-score is -0.0963.
`CCN(CC)c1ccc(N2CC=CC34O[C@@H]5/C=C\CCC(C)OC(=O)C5[C@H]3C(=O)N(C(C)CO)[C@@H]4C2=O)cc1` (some centres not stated) displayed a composite z-score of -0.116.
On to `CO[C@H]1O[C@H](CO)[C@@H](OC(=O)c2ccc(Br)cc2)[C@@H]2OC(=O)[C@H](Cc3ccccc3)C/C=C/C[C@@H](Cc3ccccc3)C(=O)O[C@@H]12`, for which the composite z-score is -0.0048.
Regarding `CC(C)C(CO)N1C(=O)[C@@H]2[C@H]3C(=O)OCC=C[C@H]3OC23C=CCN(C(C)(C)C)C(=O)[C@@H]13` (some centres not stated), the composite z-score is -0.155.
